# Bioassay records (PubChem BioAssay)
# Hits are enriched below; roughly 3.5% of the tested compounds scored in any of these assays.
# BoNT-A LC inh2: inhibitors of Botulinum neurotoxin A light chain protease | multiplex microsphere protease substrate cleavage, flow cytometry | inhibition, % at 10 µM | 360,000 compounds, 0.17% hits | AID 588499
# Autofluor counter: counter-screen for toxin protease inhibitors: compound fluorescence; fluorescence intensity (concentration not given with the values); AID 624483; compound autofluorescence counterscreen, microsphere flow cytometry; active compounds read high; 360,000 compounds, 3.1% hits; in the data active = fluorescence intensity above about 16000; inconclusive = no clear call, values can overlap the other calls
# BoNT F protease: blocks Botulinum neurotoxin F light chain protease; Multiplex microsphere protease cleavage assay, flow cytometry; inhibition, % at 10 µM; 360,000 compounds, 0.22% hits; in the data active = inhibition above about 35%, passing the limit was not always enough; inconclusive = no clear call, values can overlap the other calls
# Anthrax LF prot: blocks Bacillus anthracis lethal factor protease | AID 588501 | inhibition, % at 10 µM | 360,000 compounds, 0.12% hits | multiplex microsphere protease cleavage assay, LF
# Target sequence (P15917 whole entry, looked up): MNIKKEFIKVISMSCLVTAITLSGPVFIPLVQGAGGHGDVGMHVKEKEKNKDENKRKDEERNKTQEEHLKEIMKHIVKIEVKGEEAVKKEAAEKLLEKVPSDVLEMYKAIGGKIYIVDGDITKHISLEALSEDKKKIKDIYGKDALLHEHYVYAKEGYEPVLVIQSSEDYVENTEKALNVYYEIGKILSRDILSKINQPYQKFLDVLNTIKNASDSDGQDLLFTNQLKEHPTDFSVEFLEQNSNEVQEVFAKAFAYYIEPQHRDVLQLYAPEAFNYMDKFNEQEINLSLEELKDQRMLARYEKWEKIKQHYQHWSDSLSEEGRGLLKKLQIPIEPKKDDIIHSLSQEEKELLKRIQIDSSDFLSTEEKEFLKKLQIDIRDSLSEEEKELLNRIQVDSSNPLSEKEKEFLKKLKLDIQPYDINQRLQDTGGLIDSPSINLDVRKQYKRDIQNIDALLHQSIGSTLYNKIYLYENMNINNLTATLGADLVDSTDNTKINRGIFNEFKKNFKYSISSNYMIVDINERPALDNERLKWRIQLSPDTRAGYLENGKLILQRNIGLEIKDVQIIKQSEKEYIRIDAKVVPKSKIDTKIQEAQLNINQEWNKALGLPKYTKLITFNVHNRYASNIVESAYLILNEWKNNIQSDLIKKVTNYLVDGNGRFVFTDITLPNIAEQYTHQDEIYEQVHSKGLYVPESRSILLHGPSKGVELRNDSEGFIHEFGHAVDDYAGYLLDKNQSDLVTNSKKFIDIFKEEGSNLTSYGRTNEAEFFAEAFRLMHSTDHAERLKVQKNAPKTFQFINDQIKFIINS
# A number is an active result; - = inactive; ? = inconclusive. Rule as the data show it, unless noted: active = inhibition above about 30%; inconclusive = no clear call, values can overlap the other calls; inactive = below that.
SMILES,BoNT-A LC inh2,Autofluor counter,BoNT F protease,Anthrax LF prot
Cc1cc(C)n(CCCNC(=O)c2ccc(S(=O)(=O)NCc3ccco3)cc2)n1,?,21580,-,-
O=C(NCCCn1ccnc1)Nc1ccc(Cl)c(Cl)c1,-,-,-,-
CC(=O)NC(Cc1ccccc1)C(=O)N1CCN(C(=O)c2cccs2)CC1 (stereo not drawn),-,16669,-,-
COc1ccc(Nc2cc(C)nc(N)n2)cc1,-,-,?,-
O=C(NCCCN1CCCC1=O)c1ccccc1OCc1ccc(Cl)cc1Cl,-,-,-,-
Nc1c(C(=O)c2ccc(Br)cc2)oc2ccccc12,-,-,-,-
Cn1nc(-c2ccccc2)nc1-c1ccccc1,-,-,-,-
CCCCNC(=S)N/N=C/c1ccc(C)s1,?,24604,-,-
CC(=O)NC(Cc1ccc(F)cc1)C(=O)N1CCN(C(=O)NCc2ccccc2)CC1 (stereo not drawn),-,20125,-,-
COc1ccc(S(=O)(=O)Nc2ccccc2C(=O)N2CCOCC2)cc1C,-,-,-,-
COc1ccccc1N1CCN(C(=O)c2cccc(S(=O)(=O)NCc3cccnc3)c2)CC1,-,-,-,-
NC(=O)CSc1nnc(-c2ccc(S(=O)(=O)N3CCCC3)cc2)n1CC1CCCO1 (stereo not drawn),-,-,-,-
CC(=O)/C(N=Nc1cccc(C(F)(F)F)c1)=C(\C)O,-,-,-,-
C=CCSc1[nH]c(=O)cc(C)c1C(N)=O,-,19287,-,-
C#CCOc1nc(OCC#C)nc(OCC#C)n1,-,-,-,-
Cc1ccc(NC(=O)Cn2cccc2)c(C)c1,-,-,-,-
Cc1ccc(NS(=O)(=O)c2ccc(CCC(=O)NC3CC3)cc2)cc1,-,23092,-,-
Cc1ccc(OCC(=O)OCC(=O)NC2CCCCCC2)cc1C,-,-,-,-
Cc1cc(C)n(-c2cc(N3CCOCC3)ncn2)n1,-,-,-,-
CCOC(=O)CNc1nc(C(C)(C)C)nc2c1nnn2Cc1ccccc1,-,-,-,-
Cc1cc(C)c(C(=O)COC(=O)c2c(C)noc2C)cc1C,-,-,-,-
Cc1ccccc1NC(=O)C1CC(Cl)=CCC1C(=O)O (stereo not drawn),-,21780,-,-
COc1ccc(NC(=O)c2cccnc2C(=O)O)c(OC)c1,-,20348,-,-
O=C(CCS(=O)(=O)c1ccc(Br)cc1)N1CCN(c2ccc(Cl)cc2)CC1,-,20319,-,-
O=c1cc(CN2CCN(C/C=C/c3ccccc3)CC2)c2cc(O)c(-c3ccccc3)cc2o1,-,-,-,-
SMILES,BoNT-A LC inh2,Autofluor counter,BoNT F protease,Anthrax LF prot
COc1ccc(NC(=O)c2cc(C)nn2-c2ccccc2)cc1,-,-,-,-
O=C(CCS(=O)(=O)c1ccc(Br)s1)NCc1ccc2c(c1)OCO2,?,22950,-,-
OC(c1ccccn1)C(O)c1ccccn1 (stereo not drawn),-,-,-,-
Cc1ccsc1C(=O)N1CCN(C(=O)c2ccco2)CC1,-,-,-,-
O=C(O)c1ccc2[nH]c3c(c2c1)CSCC3,-,20934,-,-
Cc1oc2c(C)c(O)ccc2c(=O)c1-c1ccc2ccccc2n1,-,19935,-,-
O=C(c1ccccc1)c1nc2c(n1O)CCCCC2,-,-,-,-
COc1ccc(NC(=O)CSc2nc(C)c3c(c2C#N)CCCC3)cc1,-,21814,-,-
COC(=O)[C@]12CCCCC=C1N(CCC1=CCCCC1)C(=O)[C@H](CC(=O)NCCCN1CCCC1=O)C2,-,-,-,-
CC1=C(C(=O)OCC(C)C)C(c2ccc(F)cc2)NC(=O)N1 (stereo not drawn),-,-,-,-
N#Cc1nc(COc2ccc(Br)cc2)oc1NCCN1CCOCC1,-,23449,-,-
O=[N+]([O-])c1ccc(Sc2cccc3cccnc23)c([N+](=O)[O-])c1,?,20643,-,-
CNC(=O)C(=O)Nc1nc(C23CC4CC(CC(C4)C2)C3)cs1,-,-,-,-
Cc1cc(C)c2c(=O)[nH]c(SCC(=O)N3CCOCC3)nc2n1,-,-,-,-
O=C1C2CC=CCC2C(=O)N1c1n[nH]c(CCc2ccccc2)n1 (stereo not drawn),?,18666,-,-
Cc1ccc(C(=O)Oc2ccc(Br)cc2C(=S)N2CCOCC2)cc1,-,-,-,-
CCc1ccc(-c2nc(CN3CCC(C(=O)NCc4ccccc4OC)CC3)c(C)o2)cc1,?,25156,-,-
CCCCNC(=O)c1cc(-c2ccc(OC)cc2)on1,-,-,-,-
CCNC(=O)CC1SC(=Nc2ccc(Cl)cc2)N(CC)C1=O (stereo not drawn),-,-,-,-
CCOc1cc(-c2nnn(CC(=O)N3CCCCC3)n2)ccc1OC,-,-,-,-
O=C1OCC(Cn2c3ccccc3c3ccccc32)O1 (stereo not drawn),-,23400,-,-
CC(C)Cn1nnc2c(=O)oc3ccccc3c21,?,24285,-,-
CCC(C)(C(=O)NC1CCCCC1)N(C(=O)c1cnccn1)c1c(C)n(C)n(-c2ccccc2)c1=O (stereo not drawn),?,21469,-,-
NC(=O)C1CCCN1Cc1ccc2c(c1)OCO2 (stereo not drawn),-,-,-,-
COc1ccccc1-n1c(SCC(=O)Nc2ccccc2F)nc2[nH]ncc2c1=O,?,16242,-,-
SMILES,BoNT-A LC inh2,Autofluor counter,BoNT F protease,Anthrax LF prot
O=C1NC(Cc2ccc(O)cc2)c2nc3cc(Cl)ccc3c(=O)n2-c2cc3ccccc3cc21 (stereo not drawn),-,-,-,-
CCn1c(C)nc2c(=O)oc3ccccc3c21,-,21816,-,-
CCOC(=O)c1[nH]c2cc3c(cc2c1CCCN1C(=O)c2ccccc2C1=O)OCCO3,?,19746,-,-
CCC(C)(C(=O)NC1CCCC1)N(C(=O)c1cnccn1)c1c(C)n(C)n(-c2ccccc2)c1=O (stereo not drawn),?,21671,-,-
COc1ccc(-n2ncc3c2CC(C)(C)CC3NC(=O)c2cnc(C)cn2)cc1 (stereo not drawn),-,-,-,-
N#Cc1ccsc1NC(=O)c1ccccn1,-,22222,-,-
CC(C)c1cc(C(N)=O)c(NC(=O)C2CCC2)s1,-,21955,-,-
O=C(N1CCN(c2ccccc2)CC1)C(F)(F)C(F)(F)F,-,19895,-,-
Cc1cccc2cc(C(c3nnnn3Cc3ccccc3)N3CCCc4ccccc43)c(=O)[nH]c12 (stereo not drawn),?,23808,-,-
CC(C)c1ccc(NC(=O)c2cccc(Br)c2)cc1,-,-,-,-
CCOC(=O)CSc1ncc(OC)c(Sc2ccc(OC)cc2)n1,-,20771,-,-
CCOC(=O)/C=C1/N(C)c2ccccc2C1(C)C,-,-,-,-
C=CCNC(=S)NNC(=O)c1cccn(Cc2cccc(Cl)c2)c1=O,-,24135,-,-
Cc1ccc(/C=N/NC(=S)NCCc2ccccc2)s1,-,-,-,-
CCOc1ccc(NC(=O)COc2cccc3c2CCN(Cc2cccnc2)C3=O)cc1,-,-,-,-
Cc1sc(NC(=O)C2CCCCC2C(=O)O)c(C(N)=O)c1C (stereo not drawn),-,23098,-,-
CCOC(=O)Cc1csc(NC(=O)c2c(-c3c(F)cccc3Cl)noc2C)n1,-,21863,-,-
Clc1ccc(CN2C3=NCCCN3c3ccccc32)c(Cl)c1,-,-,?,-
